Screening data as filed in PubChem.
Shown is part of a subset that was picked to be rich in hits.
VHR inh color – VHR1 (DUSP3) phosphatase inhibition; recombinant VHR phosphatase, colorimetric substrate read-out; inhibition, % at 20 µM; 50,000 compounds, 0.7% hits; AID 1992; in the data active means inhibition above about 60%
Target sequence (P51452 whole entry, looked up): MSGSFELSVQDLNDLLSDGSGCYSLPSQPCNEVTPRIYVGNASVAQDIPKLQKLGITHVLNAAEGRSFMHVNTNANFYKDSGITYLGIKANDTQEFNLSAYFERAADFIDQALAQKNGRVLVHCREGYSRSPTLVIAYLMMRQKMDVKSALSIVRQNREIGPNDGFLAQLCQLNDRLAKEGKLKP
* hit, by the source's call.

Screening O=C1NC(=O)N(c2ccccc2)C(=O)/C1=C\c1cccn1-c1ccc([N+](=O)[O-])cc1 returned VHR inh color 25.
`Cc1ccc(/C=C2\SC(=S)N(CC(C)C)C2=O)o1` gave VHR inh color 87*.
Screening O=C(O)/C=C/c1ccc(-c2ccc(Cl)c(Cl)c2)o1 returned VHR inh color 3.
For O=C(COc1ccc(Cl)cc1)Nc1ccccc1C(F)(F)F the results were VHR inh color -2.
O=C1CC(c2ccccc2Cl)CC2=C1C(c1ccsc1)Nc1ccccc1N2 (stereo unspecified) was read as VHR inh color -7.
COc1ccc(S(=O)(=O)N/N=C/c2ccc3c(c2)OCO3)cc1 was read as VHR inh color -5.
`CN1C(=O)NC(=O)/C(=C\c2cc(Cl)c(O)c(Cl)c2)C1=O` gave VHR inh color 5.
COc1ccc(C2CC(=O)C3=C(C2)Nc2ccccc2NC3c2cccc(OC)c2OC)cc1OC (stereo unspecified) was read as VHR inh color -1.
COc1ccc(-c2csc(Nc3ccccc3)n2)cc1 was read as VHR inh color 8.
COc1ccc(-c2ccc(/C=C3/C(=O)NC(=O)N(c4ccc(C)cc4)C3=O)o2)c([N+](=O)[O-])c1 was read as VHR inh color 11.
`COC(=O)c1sc(NC(=O)c2ccc(Br)o2)c(C(=O)OC)c1C` gave VHR inh color -31.
`COc1cccc2c1NC(c1cccc3ccccc13)C1CC=CC21` (stereo unspecified) gave VHR inh color 88*.
For CSCCC(C(=O)O)N1C(=O)/C(=C\c2ccc(-c3ccc([N+](=O)[O-])cc3)o2)SC1=S (stereo unspecified) the results were VHR inh color 81*.
`CC(C)CNC(=O)CCCOc1ccc(Cl)cc1Cl` gave VHR inh color 6.
CC(C)(C)c1ccc2[nH]c3c(c2c1)CCCC3=O was read as VHR inh color -20.
`Cc1ccc(C)n1-c1ccc(C(=O)NN)c(Cl)c1` gave VHR inh color 90*.
`C=CCN1C(=O)/C(=C\c2cccc(OS(=O)(=O)c3ccc(C)cc3)c2)SC1=S` gave VHR inh color -10.
For O=C1NC(=S)N(c2ccc(F)cc2)C(=O)/C1=C/c1ccc(-c2cccc(C(=O)O)c2)o1 the results were VHR inh color 86*.
Cc1ccc(N2C(=O)C(O)C(O)C2=O)cc1 (stereo unspecified) was read as VHR inh color -23.
Screening Cc1ccc(C(=O)N/C(=C/c2cccnc2)C(=O)N2CCCC2)cc1 returned VHR inh color -16.
For O=C(Nc1ccccc1C(F)(F)F)c1cccc(OCc2ccccc2)c1 the results were VHR inh color 114*.
For CCOc1ccc(Nc2nc(O)c(C3=c4cc(Br)ccc4=NC3=O)s2)cc1 the results were VHR inh color -14.
For COc1ccc(OC)c2c1C(=O)c1ccccc1C2=O the results were VHR inh color 94*.
O=C1c2ccccc2/C(=N/N=C/C=C/c2ccco2)C1C(=O)C(c1ccccc1)c1ccccc1 (stereo unspecified) was read as VHR inh color 88*.
Cc1ccc(OCCCCCCn2ccnc2)c(C)c1 was read as VHR inh color 4.
For COc1ccc(C(=O)Nc2ccc(N(C)C)cc2)cc1[N+](=O)[O-] the results were VHR inh color -32.
Cc1cc(/C=C2\C(=O)NC(=O)N(c3cccc(F)c3)C2=O)c(C)n1-c1cccnc1 was read as VHR inh color -13.
`COc1ccc(N2C(=O)/C(=C\c3cccnc3)SC2=S)cc1` gave VHR inh color 2.
`Cc1cccc(NC(=O)C2CC2(c2ccccc2)c2ccccc2)c1C` (stereo unspecified) gave VHR inh color 5.
`CC(C)c1cc(Nc2nccs2)cc(C(C)C)c1O` gave VHR inh color 10.
Screening CCC/C(O)=C1\C(=O)CC(C)(C)CC1=Nc1ccc(C)c(C)c1 returned VHR inh color -12.
`COc1ccc(COC(=O)C2=C(C)NC3=C(C(=O)CC(C)(C)C3)C2c2cc([N+](=O)[O-])ccc2Cl)cc1` (stereo unspecified) gave VHR inh color -1.
For N=c1sc(Cc2cccc(Cl)c2)cn1CC(=O)c1ccc(F)cc1 the results were VHR inh color 0.
For CC1=C(C(=O)OCCCc2ccccc2)C(c2ccc(Cl)c(Cl)c2)CC(=O)N1 (stereo unspecified) the results were VHR inh color 100*.
Screening O=C(O)c1cccc2c1NC(c1ccc(Cl)cc1)C1CC=CC21 (stereo unspecified) returned VHR inh color 86*.
`CC(=O)Nc1cccc(NC(=O)CC(c2ccccc2)c2ccccc2)c1` gave VHR inh color -2.
O=C1C2C(C(=O)N1c1cccc(Cl)c1)N1CCCN1C2c1ccccc1 (stereo unspecified) was read as VHR inh color -7.
`O=C1CC(c2ccccc2)CC2=C1C(c1ccco1)Nc1ccccc1N2` (stereo unspecified) gave VHR inh color 7.
COc1ccc(C(=O)O/N=C(\N)c2cccc([N+](=O)[O-])c2)cc1OC was read as VHR inh color -17.
Brc1ccc(OCCOc2ccc(/C=N/n3cnnc3)cc2)cc1 was read as VHR inh color 114*.
Screening CCN(CC)c1ccc(Nc2nc(-c3c(C)nc4ccccn34)cs2)cc1 returned VHR inh color 55.
Screening CCOC(=O)C1=NNC(C(=O)c2ccccc2)C1c1ccccc1 (stereo unspecified) returned VHR inh color 0.
O=C(CC1CCCCC1)Nc1ccccc1 was read as VHR inh color 97*.
CC1CN(c2ccc([N+](=O)[O-])cc2)CCN1 (stereo unspecified) was read as VHR inh color -44.
For Cc1ccc(-n2c(O)c(/C=C3\C=Nc4ccccc43)c(=O)[nH]c2=S)cc1 the results were VHR inh color 64*.
`COc1cccc(NC(=O)C(=O)N/N=C/c2ccc(OC)cc2OC)c1` gave VHR inh color -80.
For O=C(Nc1ccc(NS(=O)(=O)c2ccc(Cl)cc2)cc1)c1ccccc1 the results were VHR inh color -37.
For COc1ccccc1CNc1cc(C)ccc1OC the results were VHR inh color -14.
`Cc1cccc(OCC(=O)Nc2ccccc2C(F)(F)F)c1` gave VHR inh color -22.
For N#C/C(=C\c1ccc(-c2cccc(C(F)(F)F)c2)o1)C(N)=O the results were VHR inh color -8.
`CC(C)(CN)CNc1ccc([N+](=O)[O-])cc1Cl` gave VHR inh color -10.
`Cc1cc(=O)oc2cc(OCC(=O)C(C)(C)C)ccc12` gave VHR inh color -9.
Cc1[nH]c2ccccc2c1/C=C/c1nc2ccccc2c(=O)n1-c1ccc([N+](=O)[O-])cc1 was read as VHR inh color 8.
Screening O=C(NCc1cccnc1)c1cc(-c2ccccc2)nc2ccccc12 returned VHR inh color 4.
Screening O=C(Nc1ccc(F)cc1)Nc1cccc2cccnc12 returned VHR inh color -12.
Screening CCCC1=NN2C(=N)/C(=C/c3ccc4c(c3)OCO4)C(=O)N=C2S1 returned VHR inh color 105*.
Screening COc1ccc(-c2noc(-c3ccc(C)c([N+](=O)[O-])c3)n2)cc1OC returned VHR inh color -2.
For COc1ccc(-c2cc(C(=O)NCCc3ccccc3)c3ccccc3n2)c(OC)c1 the results were VHR inh color 102*.
`CC(C)C1=CC(=NS(=O)(=O)c2ccc(Cl)cc2)C=C(C(C)C)C1=O` gave VHR inh color 14.
Screening CC1=C(C(=O)OCCOc2ccccc2)C(c2ccccc2F)C2=C(CCCC2=O)N1 (stereo unspecified) returned VHR inh color -6.
CC(Nc1cc(N2CCN(CCO)CC2)ccc1[N+](=O)[O-])c1ccc(Br)cc1 (stereo unspecified) was read as VHR inh color -4.
CCOC(=O)c1ccccc1NC(=O)c1ccc(N(Cc2ccc(Cl)cc2)S(C)(=O)=O)cc1 was read as VHR inh color -21.
Screening O=C(COc1ccccc1Cl)NNC(=O)c1ccccn1 returned VHR inh color 2.
